Results on one compound are retold here after the supplement of paper PMC11732987, “Enantioselective OTUD7B fragment discovery through chemoproteomics screening and high-throughput optimisation” (Communications Chemistry, 2025).

Common to all, as to test: log2 ratio of Biotin-Ahx-Ub-VS probe labelling (fragment/DMSO); higher = less target engagement (more negative = stronger competition), active = hit call of the paper (q ≤ 0.05, log2 ratio ≤ -1)
Settings in all cases: compound concentration: 200 uM; treatment time: 3 h

The target in one assay is USP16 (UniProt Q9Y5T5). A digest of the protocol:
(§1)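 Global-median-normalised Spectronaut label-free quantities were compared by unpaired t-test, and values are average log2 ratios of fragment over vehicle. Only proteins with ≥2 unique peptides were used. HEK293T lysate (495 µg per sample) was treated in triplicate with fragment at 200 µM or vehicle for 3 h and then with Biotin-Ahx-Ub-VS at 0.5 µM final for 1 h. Labelled DUBs were then NeutrAvidin-enriched, digested with LysC and trypsin, and run by diaPASEF LC-MS/MS.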

A further assay concerns the target T1, USP19 (UniProt O94966).
T1 sequence (whole entry): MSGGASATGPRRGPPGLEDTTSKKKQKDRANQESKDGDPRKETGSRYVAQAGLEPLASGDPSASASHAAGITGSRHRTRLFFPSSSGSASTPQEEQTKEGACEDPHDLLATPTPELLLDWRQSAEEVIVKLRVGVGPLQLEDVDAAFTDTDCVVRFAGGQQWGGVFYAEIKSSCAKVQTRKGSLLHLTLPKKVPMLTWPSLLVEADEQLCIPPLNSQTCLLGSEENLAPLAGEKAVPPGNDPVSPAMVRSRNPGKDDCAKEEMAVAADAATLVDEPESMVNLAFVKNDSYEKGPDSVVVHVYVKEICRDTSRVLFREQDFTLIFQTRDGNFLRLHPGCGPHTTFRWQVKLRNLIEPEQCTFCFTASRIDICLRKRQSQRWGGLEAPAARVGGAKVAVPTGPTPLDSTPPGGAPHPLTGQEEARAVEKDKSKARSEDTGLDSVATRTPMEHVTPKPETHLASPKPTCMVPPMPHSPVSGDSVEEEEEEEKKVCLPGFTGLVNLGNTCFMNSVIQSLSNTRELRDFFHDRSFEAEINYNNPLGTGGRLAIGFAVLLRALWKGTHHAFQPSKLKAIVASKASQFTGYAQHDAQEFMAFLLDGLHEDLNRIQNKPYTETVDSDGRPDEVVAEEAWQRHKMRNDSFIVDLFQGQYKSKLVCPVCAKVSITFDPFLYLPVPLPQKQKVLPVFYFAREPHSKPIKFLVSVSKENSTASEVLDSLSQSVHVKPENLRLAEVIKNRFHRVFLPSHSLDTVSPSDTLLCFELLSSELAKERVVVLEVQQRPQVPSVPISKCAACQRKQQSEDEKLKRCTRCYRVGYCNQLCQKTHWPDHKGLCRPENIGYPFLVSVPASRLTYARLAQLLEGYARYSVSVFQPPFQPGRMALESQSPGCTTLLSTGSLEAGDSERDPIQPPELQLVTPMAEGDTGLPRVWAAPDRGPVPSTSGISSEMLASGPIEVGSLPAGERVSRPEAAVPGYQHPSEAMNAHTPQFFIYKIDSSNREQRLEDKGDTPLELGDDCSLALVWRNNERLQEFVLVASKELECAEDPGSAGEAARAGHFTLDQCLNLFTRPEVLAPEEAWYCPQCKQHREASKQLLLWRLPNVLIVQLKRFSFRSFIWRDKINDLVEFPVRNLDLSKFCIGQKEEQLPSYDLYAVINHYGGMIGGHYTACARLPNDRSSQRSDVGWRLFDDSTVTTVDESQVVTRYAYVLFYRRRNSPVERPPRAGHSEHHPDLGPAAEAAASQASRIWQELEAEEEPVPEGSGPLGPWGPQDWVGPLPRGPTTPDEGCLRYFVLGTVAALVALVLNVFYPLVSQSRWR
A digest of the protocol: as §1

The target in the next assay is USP24 (UniProt Q9UPU5). A digest of the protocol:
as §1

A further assay concerns the target T2, USP25 (UniProt Q9UHP3).
T2 sequence (whole entry): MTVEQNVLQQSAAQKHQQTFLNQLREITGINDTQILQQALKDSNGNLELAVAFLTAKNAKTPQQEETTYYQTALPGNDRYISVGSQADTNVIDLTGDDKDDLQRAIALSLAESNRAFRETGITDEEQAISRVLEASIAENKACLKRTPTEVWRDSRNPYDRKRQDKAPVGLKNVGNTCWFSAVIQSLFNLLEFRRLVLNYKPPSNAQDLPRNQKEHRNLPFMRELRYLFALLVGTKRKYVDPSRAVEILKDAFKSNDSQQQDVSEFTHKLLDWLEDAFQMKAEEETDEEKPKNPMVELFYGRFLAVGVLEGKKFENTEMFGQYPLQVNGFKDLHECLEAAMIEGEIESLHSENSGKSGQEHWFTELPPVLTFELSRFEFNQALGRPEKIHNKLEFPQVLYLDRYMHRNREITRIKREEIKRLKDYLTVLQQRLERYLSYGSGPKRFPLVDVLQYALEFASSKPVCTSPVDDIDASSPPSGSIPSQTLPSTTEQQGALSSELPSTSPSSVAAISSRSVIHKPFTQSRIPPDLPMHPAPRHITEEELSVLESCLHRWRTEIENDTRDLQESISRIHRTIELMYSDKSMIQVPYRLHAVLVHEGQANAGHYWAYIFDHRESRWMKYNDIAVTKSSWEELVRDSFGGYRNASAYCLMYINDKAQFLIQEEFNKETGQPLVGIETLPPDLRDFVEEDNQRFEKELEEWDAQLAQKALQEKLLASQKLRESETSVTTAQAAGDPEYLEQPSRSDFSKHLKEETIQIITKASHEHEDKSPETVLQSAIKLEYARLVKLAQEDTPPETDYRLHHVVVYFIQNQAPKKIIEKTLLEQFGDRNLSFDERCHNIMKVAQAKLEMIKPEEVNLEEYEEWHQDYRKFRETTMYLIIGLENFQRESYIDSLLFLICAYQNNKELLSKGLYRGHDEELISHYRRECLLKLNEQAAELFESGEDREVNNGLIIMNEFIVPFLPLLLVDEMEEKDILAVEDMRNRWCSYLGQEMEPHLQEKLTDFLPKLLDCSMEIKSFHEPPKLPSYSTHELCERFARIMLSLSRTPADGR
A digest of the protocol:
as §1

Another assay deals with T3, USP28 (UniProt Q96RU2).
T3 sequence (whole entry): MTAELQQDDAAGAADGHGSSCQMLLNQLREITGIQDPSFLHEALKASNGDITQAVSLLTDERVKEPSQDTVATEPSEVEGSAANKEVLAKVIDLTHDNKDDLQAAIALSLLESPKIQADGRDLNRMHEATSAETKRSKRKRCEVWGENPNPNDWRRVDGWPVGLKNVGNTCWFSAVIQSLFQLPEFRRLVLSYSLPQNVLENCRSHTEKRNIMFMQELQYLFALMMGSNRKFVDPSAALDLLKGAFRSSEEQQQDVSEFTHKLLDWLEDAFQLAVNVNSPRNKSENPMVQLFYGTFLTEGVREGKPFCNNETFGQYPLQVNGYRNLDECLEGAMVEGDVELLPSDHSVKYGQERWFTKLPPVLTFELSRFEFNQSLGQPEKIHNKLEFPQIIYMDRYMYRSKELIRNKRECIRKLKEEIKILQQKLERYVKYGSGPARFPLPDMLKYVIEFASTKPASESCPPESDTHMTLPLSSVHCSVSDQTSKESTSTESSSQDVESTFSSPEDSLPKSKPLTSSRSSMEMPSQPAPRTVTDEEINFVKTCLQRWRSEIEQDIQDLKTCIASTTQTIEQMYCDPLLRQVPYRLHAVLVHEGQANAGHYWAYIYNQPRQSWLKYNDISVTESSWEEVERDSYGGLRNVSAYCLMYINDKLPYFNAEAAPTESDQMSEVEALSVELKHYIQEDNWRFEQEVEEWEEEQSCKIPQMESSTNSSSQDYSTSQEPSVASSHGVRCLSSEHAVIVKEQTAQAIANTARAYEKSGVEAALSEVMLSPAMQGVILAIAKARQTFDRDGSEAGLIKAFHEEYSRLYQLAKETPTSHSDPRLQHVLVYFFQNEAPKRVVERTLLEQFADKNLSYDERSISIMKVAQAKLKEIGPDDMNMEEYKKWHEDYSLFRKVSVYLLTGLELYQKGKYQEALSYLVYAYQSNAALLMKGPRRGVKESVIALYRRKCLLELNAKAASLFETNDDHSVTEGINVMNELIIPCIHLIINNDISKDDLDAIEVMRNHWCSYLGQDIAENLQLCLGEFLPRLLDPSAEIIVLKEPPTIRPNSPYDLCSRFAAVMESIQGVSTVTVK
An outline of the steps:
as §1

A number with no mark means an inactive call.

Chain of USP16 (Q9Y5T5 whole entry, looked up, the tested form may be a part): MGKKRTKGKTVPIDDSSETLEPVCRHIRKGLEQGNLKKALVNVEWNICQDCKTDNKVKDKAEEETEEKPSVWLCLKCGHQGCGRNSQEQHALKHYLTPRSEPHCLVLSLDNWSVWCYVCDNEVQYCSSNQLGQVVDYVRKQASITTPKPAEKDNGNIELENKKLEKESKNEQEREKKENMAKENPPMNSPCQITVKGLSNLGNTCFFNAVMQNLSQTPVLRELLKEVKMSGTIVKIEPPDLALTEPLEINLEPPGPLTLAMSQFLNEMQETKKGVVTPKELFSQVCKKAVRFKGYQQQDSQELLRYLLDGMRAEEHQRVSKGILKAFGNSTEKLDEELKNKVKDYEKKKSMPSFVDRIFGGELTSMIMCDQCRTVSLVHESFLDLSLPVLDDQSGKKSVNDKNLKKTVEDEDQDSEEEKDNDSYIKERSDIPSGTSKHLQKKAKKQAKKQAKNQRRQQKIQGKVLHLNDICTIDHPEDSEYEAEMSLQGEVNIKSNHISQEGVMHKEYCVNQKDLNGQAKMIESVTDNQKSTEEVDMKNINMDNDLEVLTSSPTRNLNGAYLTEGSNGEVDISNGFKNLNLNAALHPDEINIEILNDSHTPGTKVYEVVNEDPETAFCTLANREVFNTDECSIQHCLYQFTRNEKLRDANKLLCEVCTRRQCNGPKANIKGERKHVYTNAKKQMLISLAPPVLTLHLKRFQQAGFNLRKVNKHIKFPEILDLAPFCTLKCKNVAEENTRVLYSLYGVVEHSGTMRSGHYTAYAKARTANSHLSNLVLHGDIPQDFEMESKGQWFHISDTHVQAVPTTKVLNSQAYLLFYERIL
Chain of USP24 (Q9UPU5 whole entry): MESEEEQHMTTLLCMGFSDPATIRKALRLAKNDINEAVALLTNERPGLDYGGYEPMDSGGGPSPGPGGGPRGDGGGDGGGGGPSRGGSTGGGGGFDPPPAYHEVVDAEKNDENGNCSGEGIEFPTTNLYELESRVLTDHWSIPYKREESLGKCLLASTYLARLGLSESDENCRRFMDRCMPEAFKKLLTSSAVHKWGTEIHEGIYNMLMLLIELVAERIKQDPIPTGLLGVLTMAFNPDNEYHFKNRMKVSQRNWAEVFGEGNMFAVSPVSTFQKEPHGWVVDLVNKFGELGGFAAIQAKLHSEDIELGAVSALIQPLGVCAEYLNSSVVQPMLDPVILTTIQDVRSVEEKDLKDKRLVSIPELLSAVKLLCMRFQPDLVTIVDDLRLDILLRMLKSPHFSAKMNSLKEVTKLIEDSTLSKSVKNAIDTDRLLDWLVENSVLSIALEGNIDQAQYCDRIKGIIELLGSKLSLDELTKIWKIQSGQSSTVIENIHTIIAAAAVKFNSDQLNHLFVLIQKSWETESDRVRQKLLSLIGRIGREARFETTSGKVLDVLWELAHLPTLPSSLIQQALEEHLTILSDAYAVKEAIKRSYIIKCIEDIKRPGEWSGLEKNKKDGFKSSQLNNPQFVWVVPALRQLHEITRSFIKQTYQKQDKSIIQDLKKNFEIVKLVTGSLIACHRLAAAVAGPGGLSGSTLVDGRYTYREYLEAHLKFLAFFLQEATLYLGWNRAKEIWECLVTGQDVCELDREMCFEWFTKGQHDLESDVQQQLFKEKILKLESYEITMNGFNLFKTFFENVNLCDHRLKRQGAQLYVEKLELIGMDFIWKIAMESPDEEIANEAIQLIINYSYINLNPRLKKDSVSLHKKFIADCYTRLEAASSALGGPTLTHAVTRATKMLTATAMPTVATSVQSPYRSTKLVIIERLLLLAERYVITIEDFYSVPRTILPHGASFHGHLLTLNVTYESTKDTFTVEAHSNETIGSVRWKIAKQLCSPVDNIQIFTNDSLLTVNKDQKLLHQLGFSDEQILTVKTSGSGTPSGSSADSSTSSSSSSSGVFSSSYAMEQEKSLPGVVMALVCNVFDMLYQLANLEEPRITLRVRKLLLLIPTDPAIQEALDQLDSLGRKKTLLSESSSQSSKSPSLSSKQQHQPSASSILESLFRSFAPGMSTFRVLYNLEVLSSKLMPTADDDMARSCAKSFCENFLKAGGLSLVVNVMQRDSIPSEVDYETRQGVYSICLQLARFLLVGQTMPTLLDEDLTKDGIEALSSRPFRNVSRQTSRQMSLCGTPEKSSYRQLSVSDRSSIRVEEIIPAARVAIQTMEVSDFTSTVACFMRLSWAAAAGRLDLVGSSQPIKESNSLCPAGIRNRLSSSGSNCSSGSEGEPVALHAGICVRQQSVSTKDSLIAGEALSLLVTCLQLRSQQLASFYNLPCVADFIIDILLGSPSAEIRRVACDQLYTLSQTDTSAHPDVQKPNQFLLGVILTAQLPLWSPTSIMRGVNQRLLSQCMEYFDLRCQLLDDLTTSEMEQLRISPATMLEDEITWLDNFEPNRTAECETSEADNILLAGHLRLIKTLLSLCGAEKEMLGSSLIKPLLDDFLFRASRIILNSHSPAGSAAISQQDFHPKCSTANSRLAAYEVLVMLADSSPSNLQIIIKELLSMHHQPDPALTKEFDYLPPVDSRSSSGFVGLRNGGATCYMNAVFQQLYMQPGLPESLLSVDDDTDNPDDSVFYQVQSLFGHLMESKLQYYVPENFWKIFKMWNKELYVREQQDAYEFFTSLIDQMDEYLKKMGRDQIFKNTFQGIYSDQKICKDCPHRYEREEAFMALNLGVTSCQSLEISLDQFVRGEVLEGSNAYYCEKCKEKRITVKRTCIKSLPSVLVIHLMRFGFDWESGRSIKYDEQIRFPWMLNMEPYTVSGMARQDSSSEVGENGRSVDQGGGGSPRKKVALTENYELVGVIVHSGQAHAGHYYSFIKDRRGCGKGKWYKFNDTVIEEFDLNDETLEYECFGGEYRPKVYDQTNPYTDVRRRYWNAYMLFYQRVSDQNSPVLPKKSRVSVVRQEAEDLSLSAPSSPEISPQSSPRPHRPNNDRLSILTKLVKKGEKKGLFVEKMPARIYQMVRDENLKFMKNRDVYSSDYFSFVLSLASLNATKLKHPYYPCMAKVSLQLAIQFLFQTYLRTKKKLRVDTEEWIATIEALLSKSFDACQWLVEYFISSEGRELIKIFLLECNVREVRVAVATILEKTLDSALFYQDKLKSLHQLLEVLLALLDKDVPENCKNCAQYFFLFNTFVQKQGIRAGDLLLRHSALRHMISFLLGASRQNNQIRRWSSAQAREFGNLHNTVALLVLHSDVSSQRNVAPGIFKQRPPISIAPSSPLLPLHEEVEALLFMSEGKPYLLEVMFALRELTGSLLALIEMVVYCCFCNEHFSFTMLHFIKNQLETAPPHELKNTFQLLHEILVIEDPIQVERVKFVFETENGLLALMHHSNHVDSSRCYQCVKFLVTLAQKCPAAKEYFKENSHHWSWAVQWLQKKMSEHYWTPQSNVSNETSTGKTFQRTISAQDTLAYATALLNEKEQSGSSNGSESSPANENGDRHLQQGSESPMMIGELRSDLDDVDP

Consider `COc1cc(Cl)c(C)cc1NC(=O)CCl`, for which the “log2 ratio of Biotin-Ahx-Ub-VS probe labelling” value with USP16 is -0.634; with USP19 it was -0.357; with USP24, -1.3 (active); with USP25, -0.839; with USP28, -0.742.
